Experimental data reported in PubChem BioAssay (NCI).
About 83,000 compounds went through this panel and 20% of them were active in at least one assay; those are over-represented in the sample as a whole.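 Activity criterion: percent growth below 10, measured after cells in 96-well plates were exposed to a single compound concentration for 48 hours.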 A number with no mark means an inactive call. Activity calls are given as the source filed them.

Experiments:
Test in all cases: NCI-60 one-dose screen, 48 h (100 = growth as untreated, 0 = no growth, -100 = all killed)
[1] = tested on: HT29 colon; details: 10 µM unless noted
[2] = tested on: SNB-75 CNS; details: 10 µM unless noted
[3] = tested on: SNB-19 CNS; details: 10 µM unless noted
[4] = tested on: U251 CNS; details: 10 µM unless noted
[5] = tested on: PC-3 prostate; details: 10 µM unless noted
[6] = tested on: SK-MEL-5 melanoma; details: 10 µM unless noted
[7] = tested on: UACC-62 melanoma; details: 10 µM unless noted
[8] = tested on: EKVX NSCLC; details: 10 µM unless noted
[9] = tested on: SN12C renal; details: 10 µM unless noted
[10] = tested on: UO-31 renal; details: 10 µM unless noted
[11] = tested on: TK-10 renal; details: 10 µM unless noted
[12] = tested on: ACHN renal; details: 10 µM unless noted
[13] = tested on: CAKI-1 renal; details: 10 µM unless noted
[14] = tested on: A498 renal; details: 10 µM unless noted
[15] = tested on: CCRF-CEM leukemia; details: 10 µM unless noted
[16] = tested on: MOLT-4 leukemia; details: 10 µM unless noted
[17] = tested on: LOX IMVI melanoma; details: 10 µM
[18] = tested on: SK-MEL-28 melanoma; details: 10 µM unless noted
[19] = tested on: SK-MEL-2 melanoma; details: 10 µM unless noted

SMILES	growth [1]	growth [2]	growth [3]	growth [4]	growth [5]	growth [6]	growth [7]	growth [8]	growth [9]	growth [10]	growth [11]	growth [12]	growth [13]	growth [14]	growth [15]	growth [16]	growth [17]	growth [18]	growth [19]
CC(=O)Oc1ccccc1C(=O)[Se]C(=NC1CCCCC1)NC1CCCCC1	-60.8% (active)	-63.3% (active)	-94.9% (active)	-87% (active)	-31% (active)	-89.3% (active)	-90.7% (active)	-97.6% (active)	-99.3% (active)	-100% (active)	-98.8% (active)	-73.8% (active)	-97.7% (active)	-5.3% (active)	4.94% (active)	-22.2% (active)			
Cn1cc(NC(=O)c2cc(NC(=O)c3ccc(C#Cc4ccccc4)cc3)cn2C)cc1C(=O)NCCCN1CCOCC1	-71.2% (active)		73.3%	-70.1% (active)	29.8%	-92% (active)	-90.9% (active)	80.9%	40%	67.8%	126%	63.8%	56.9%	114%	0.88% (active)	-19.3% (active)	-100% (active)	-91.8% (active)	86.2%
COc1cc(OC)c2c3nc4cc(C)c(C)cc4nc3n(CCN(C)C)c2c1	49.9%	78.3%	70.5%	87.7%		69.8%	99.1%	89.9%	-48.8% (active)	-68.6% (active)	147%	47.3%	50.5%	105%		10.4%		66.5%	101%
Cc1cc2nc3c4ccccc4n(CCCN(C)C)c3nc2cc1C	-3.59% (active)	-97.8% (active)	-8.61% (active)	1.33% (active)	-32% (active)	-94.4% (active)	-90.4% (active)	-41.8% (active)	-27.6% (active)	2.63% (active)	8.05% (active)	4.95% (active)	3.24% (active)	-39.6% (active)	0.177% (active)	2.75% (active)		-71.1% (active)	-90.1% (active)
COc1ccc(/C=C/c2nc3ccccc3c(=O)n2CC(=O)Nc2ccc(OC)cc2)cc1	72.9%		51.9%	25.6%	46.1%	92.3%	74.7%	114%	57.3%	46.9%	48.2%	14%	47.3%	130%	63.6%	78.2%	64.8%	103%	96%
O=c1cc(-c2ccccc2)oc2cc(OCCCC[P+](c3ccccc3)(c3ccccc3)c3ccccc3)cc(O)c12	-65% (active)	-80.7% (active)	-44.5% (active)	-57.4% (active)	-87.3% (active)	-98.4% (active)	-59.5% (active)	-97.6% (active)	-49.5% (active)	-97.1% (active)	-81.8% (active)	-100% (active)	-97.1% (active)	-83.3% (active)	-75.9% (active)	-41.7% (active)	-90.1% (active)	-98.4% (active)	-94.1% (active)
